From PubChem BioAssay
A340 absorber – compound absorbs light at 340 nm; 65,000 tested, under 10 active; fold change at 10 µM; AID 708; compound absorbance at 340 nm, fold over control;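 active means at 10 µM dose, initial 340 nm absorbance at least 2 fold that of control wells; inactive means change under 2 fold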;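 further: initial absorbance extrapolated from kinetic A340 decline of NADH oxidation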
Spn MK inh – inhibitors of Streptococcus pneumoniae mevalonate kinase; actives 0.48% (n = 65,000); inhibition, % at 10 µM; purified MK, PK/LDH-coupled NADH absorbance 340 nm; AID 555;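 active means ranked among the strongest by inhibition in the single 10 µM screen, a fixed top-ranked set picked for dose follow-up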
PMK inhibit – S. pneumoniae PMK inhibition; purified PMK, PK/LDH-coupled NADH absorbance 340 nm; inhibition, % at 10 µM; actives 0.49% (n = 65,000); AID 539;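 active means top-ranked compounds by inhibition in the single 10 µM screen, taking a fixed number of the strongest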
Autofluor 339 – intrinsic fluorescence of library compounds, ex339/em460 – biochemical, MLSMR library, data from DPM-DC assay, artefact control, profiling panel; compound autofluorescence, ex339/em460 nm, NADH buffer; hits give high values; 1 = no-compound wells, NADH background; fluorescence fold increase at 10 µM; actives 5.5% (n = 65,000);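 active means at 10 µM, mean starting fluorescence two-fold or more over control wells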;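 further: signal is the first read of a kinetic run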
NADH coupling – blocks coupling enzymes of NAD/NADH assays. actives 0.02% (n = 65,000). coupled PK/LDH NADH assays, four targets. IC50, µM (series often up to 10 µM);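 active means single-dose screening hits from any of four coupled enzyme assays that gave an IC50 when retested across doses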;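 further: the DPM-DC format reads NADH fluorescence rather than 340 nm absorbance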
DPM-DC inhibit – blocks S. pneumoniae diphosphomevalonate decarboxylase | purified DPM-DC, PK/LDH coupled NADH fluorescence | calls only at 10 µM | actives 0.49% (n = 65,000);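 active means the 320 compounds with the highest percent inhibition in the single-dose primary screen, excluding strongly autofluorescent ones, cut at about 32% in these data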;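 further: kinetic rate of NADH fluorescence loss reporting ADP formed by the decarboxylase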
Numbers stand for hits; - = inactive; . = no result shown; + = active, no number. In the library only some 6.3% were active in any assay of this set; here they are far more common.

SMILES	A340 absorber	Spn MK inh	PMK inhibit	Autofluor 339	NADH coupling	DPM-DC inhibit
CC(=O)Nc1ccc(NC(=O)c2c(C)nc3ccccn23)cc1	-	-	-	-	-	-
O=C(NCc1ccccc1)NC1CC2CCC(C1)N2Cc1ccco1 (configuration not stated)	-	-	-	-	-	-
NC1(N)OC(CN2C(=O)c3ccccc3C2=O)CS1 (configuration not stated)	-	-	-	-	-	-
CON(C)c1nc(OCCNC(=O)OCc2ccc(Cl)cc2Cl)nc(N(C)C)n1	-	-	25	-	-	-
Cc1ccc(-c2noc(CCC(=O)NCCN3CCc4ccccc4C3)n2)cc1	-	-	25	-	-	-
COc1ccc(C2C=C(C)Nc3nc(SC)nn32)cc1 (configuration not stated)	-	-	-	5.1	-	.
c1ccc(-c2nn3c(Cn4nnc5ccccc54)nnc3s2)cc1	-	-	-	-	-	-
O=P(CCC(F)(F)F)(CCC(F)(F)F)CCC(F)(F)F	-	-	-	-	-	-
CC1=C(C(=O)OCC2CCCO2)C(c2ccccc2OC(C)C)C2=C(CC(c3ccco3)CC2=O)N1 (configuration not stated)	-	-	-	3.3	-	.
COc1ccccc1Oc1c(C)oc2c(CN3CCN(C)CC3)c(O)ccc2c1=O	-	-	-	3.8	-	.
COc1ccc2c(c1)c(C(=O)OCCN(C)C)c(C)n2C	-	-	-	-	-	-
O=C(Nc1ccc2oc(-c3cccnc3)nc2c1)c1cccnc1	-	-	-	-	-	-
CCOC(=O)C1CCN(S(=O)(=O)c2cccc(-c3cn4cccnc4n3)c2)CC1	-	-	-	2.1	-	.
Cc1cc(NCCCN2CCOCC2)n2nc(C)c(-c3ccc(F)cc3)c2n1	-	-	25	-	-	-
COc1ccc(Cl)cc1C(=O)NCC(C)C	-	-	-	-	-	-
O=C(CSc1ccc2nnc(-c3ccc(Cl)cc3)n2n1)N1CCN(c2ccccc2)CC1	-	-	-	-	-	-
COc1ccc(NC(=O)c2cc3cc(OC)ccc3oc2=N)cc1	-	-	-	-	-	-
COc1ccc(NC(=O)CSc2nc(-c3ccncc3)nn2CC(=O)N2CCCC2)cc1	-	-	-	-	-	-
C=CCn1c(SCn2nnc3ccccc3c2=O)nnc1C1CCCCC1	-	-	-	-	-	-
O=C(Nc1ccc(F)cc1)N(CCCN1CCOCC1)Cc1cc2cc3c(cc2[nH]c1=O)OCO3	-	-	27.0	2.71	-	+
COc1ccc(-c2nnc3sc(-c4ccco4)nn23)cc1OC	-	-	-	-	-	-
Cn1c(=O)c2cc(S(=O)(=O)N3CCC(c4ccccc4)CC3)ccc2n(C)c1=O	-	-	-	-	-	-
CCCOc1ccc2c3c(c(=O)oc2c1)CCCC3	-	-	-	3.8	-	.
CCCCc1nc(NCCN2CCOCC2)c(C#N)c2c1COC(C)(C)C2	-	-	-	-	-	-
Cc1cc(=O)oc2cc(OCc3nnc(-c4ccccc4Br)o3)ccc12	-	-	-	4.51	-	.
SMILES	A340 absorber	Spn MK inh	PMK inhibit	Autofluor 339	NADH coupling	DPM-DC inhibit
Nc1cc(C(=O)O)ccc1N1CCCCCC1	-	-	-	-	-	-
CCN(CCO)c1ccc(-n2c(N)c(C(=O)OC)c3nc4ccccc4nc32)cc1	-	-	-	-	-	-
CC1=C(C(=O)N2CCCCC2)C(c2cccs2)C2=C(CCCC2=O)N1 (configuration not stated)	-	-	-	2.1	-	.
CCOc1ccccc1CNc1ccc(N2CCOCC2)c(C(=O)O)c1	-	-	-	2.2	-	-
CCOc1ccc(-c2cc(C(=O)NCCCN3CCN(CC)CC3)c3ccccc3n2)cc1	-	-	-	5.19	-	.
O=C(Nc1nccs1)c1cccc(S(=O)(=O)N2CCOCC2)c1	-	-	-	-	-	-
CCOC(=O)c1cc(C#N)c(SCC(=O)c2cc(C#N)c(SC)nc2C)[nH]c1=O	-	-	-	2	-	.
CSc1ncc(Cl)c(C(=O)C(C#N)c2nc3c(C)cc(C)cc3c(=O)[nH]2)n1 (configuration not stated)	-	-	-	-	-	-
CCOc1c(C(N)=O)c(-c2ccccc2)c2c(=O)[nH]c3ccccc3n12	-	-	-	3.82	-	.
COc1nc2cc(C)ccc2cc1-c1noc(-c2cccnc2)n1	-	-	-	-	-	-
CC(=O)Nc1cc2nn(-c3ccccc3)nc2cc1Cl	-	-	-	2.3	-	.
COCCn1c(=N)c(C(=O)NCc2ccco2)cc2c(=O)n3ccccc3nc21	-	-	-	3	-	-
O=c1c(O)c(-c2cccs2)oc2ccccc12	-	-	-	3.7	-	.
Cc1cc(C)c2c(n1)nn1c(NCCCn3ccnc3)cc(C)nc21	-	-	-	3.9	-	.
COC(=O)CC(=O)CSc1nc2c(cc1C#N)CCCCC2	-	-	-	3.87	-	.
O=c1c2c([nH]c3ccccc13)C(=C1CCCC1)CC2	-	-	-	2.1	-	.
COCc1cc(C)c2c(N)c(C#N)sc2n1	-	-	-	2.4	-	.
O=C(NCC1CCCO1)C1CC(=O)N(C2CCCCCC2)C1 (configuration not stated)	-	-	27	-	-	-
C=CCc1ccc(OCC(O)CN2CCCCC2C)c(OC)c1 (configuration not stated)	-	-	-	-	-	-
CCNc1oc(-c2cccc3ccccc23)nc1C#N	-	-	-	2.13	-	.
CC(C)(C)NC(=O)C(c1ccco1)N(C(=O)Cn1nnc(-c2ccc(F)cc2)n1)c1ccccc1F (configuration not stated)	-	-	-	-	-	-
Cc1cc2c(c(N)n1)c(=O)oc1ccccc12	-	-	-	3.7	-	.
Cc1ccc(C2C3=C(CC(C)(C)CC3=O)Nc3[nH]c(=S)[nH]c(=O)c32)cc1 (configuration not stated)	-	-	-	-	-	-
Cc1cc(NC(=O)c2ccccc2NS(=O)(=O)c2c(C)c(C)cc(C)c2C)no1	-	-	-	2.3	-	.
COc1ccccc1NC(=O)C1CCCCC1	-	-	-	-	-	-
SMILES	A340 absorber	Spn MK inh	PMK inhibit	Autofluor 339	NADH coupling	DPM-DC inhibit
COc1ccc(-c2c(N)nnc3c2[nH]c2ccccc23)cc1OC	-	-	-	4.6	-	.
O=C(c1ccco1)N1CCN(c2ncnc3c2[nH]c2ccccc23)CC1	-	-	-	-	-	-
CCOC(=O)C1CCN(C(=O)Nc2ccc3nc(C)c(C)nc3c2)CC1	-	-	-	2.9	-	.
COc1ccc(C)cc1NC(=O)c1cc2c(C)nc3ccccc3c2o1	-	-	-	5	-	.
Cc1csc(NC(=O)C2CCCN(S(=O)(=O)c3ccc(Br)s3)C2)n1 (configuration not stated)	-	-	-	-	-	-
Cc1nc2cc(-c3cccc(F)c3)nn2c(N2CCOCC2)c1C	-	-	-	-	-	-
COCCN(CC(=O)NCc1ccc(OC)cc1)C(=O)CCC(=O)Nc1nccs1	-	-	-	-	-	-
Cc1cc(C)c2[nH]c(=O)c(C(c3nnnn3C(C)(C)C)N3CCN(C(=O)c4ccco4)CC3)cc2c1 (configuration not stated)	-	-	-	2.41	-	-
